Measured values taken from ChEMBL document CHEMBL3988442, “University of Dundee, Small-Polar-MMV Screening Library” (2021).

target: T1, Aspartate--tRNA(Asp/Asn) ligase (Mycobacterium tuberculosis (strain ATCC 25618 / H37Rv)) (UniProt P9WFW3); experiment: Assay for Asp RNA synthetase-1 from Mycobacterium tuberculosis; format: functional; parameters: scale not given: direction of the effect not stated beside the values; settings: 30 µM; further: in the data most compounds retested in dose-response had high values
T1 sequence (whole entry): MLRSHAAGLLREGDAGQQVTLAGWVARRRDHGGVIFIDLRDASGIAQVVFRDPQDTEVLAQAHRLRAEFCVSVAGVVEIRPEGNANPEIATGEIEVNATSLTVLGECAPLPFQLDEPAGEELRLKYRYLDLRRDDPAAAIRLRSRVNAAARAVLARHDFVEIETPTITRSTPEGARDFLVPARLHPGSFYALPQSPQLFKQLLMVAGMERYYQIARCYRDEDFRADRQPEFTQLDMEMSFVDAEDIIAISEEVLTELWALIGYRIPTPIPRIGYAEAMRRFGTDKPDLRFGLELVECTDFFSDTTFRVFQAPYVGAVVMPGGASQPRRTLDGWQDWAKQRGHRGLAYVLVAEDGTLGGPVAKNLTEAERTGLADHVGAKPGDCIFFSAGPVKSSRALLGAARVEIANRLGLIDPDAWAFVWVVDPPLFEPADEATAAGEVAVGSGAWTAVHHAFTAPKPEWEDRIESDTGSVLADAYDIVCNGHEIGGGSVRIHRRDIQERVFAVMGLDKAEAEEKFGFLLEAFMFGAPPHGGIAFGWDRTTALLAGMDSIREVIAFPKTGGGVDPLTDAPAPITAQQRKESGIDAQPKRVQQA

Row | SMILES | Percent Effect [%]
1 | COCc1cccc(NC(C)C(=O)N(C)Cc2cccc(F)c2)c1 (stereo not given) | -0.296
2 | O=C(c1cccc(Cl)c1)N1CCCn2c(CN3CCCCC3)nnc2C1 | -2.93
3 | COc1ccc(C(C(=O)O)N2CCCN(C3CCCCC3)CC2)cn1 (stereo not given) | 2.16
4 | Cc1ccc(CC(=O)NCCCNS(C)(=O)=O)cc1 | 2.46
5 | CN(C)C(=O)N1CCN(Cc2ccccc2)[C@@H]2CS(=O)(=O)C[C@@H]21 | 0.569
6 | CC(C)NC(=O)C1CN(C(=O)Nc2ccccc2)CC12CCOCC2 (stereo not given) | 12.7
7 | CC(C)CN1CCN(C(=O)Nc2cc(C(F)(F)F)c[nH]c2=O)CC1 | -1.79
8 | CCCn1nc2c(cc1=O)CN(Cc1nc(CCOC)no1)CC2 | 16.9
9 | CCn1nc(C)c2nc(C(C)C)nc(NCCOC)c21 | -2.09
10 | Cc1cc(S(=O)(=O)N2CCC(S(C)(=O)=O)CC2)ccc1F | 1.15
11 | COCCOCC(=O)Nc1ccc(C)cc1F | -1.8
12 | FC1(F)CCN(Cc2ccncc2)CC12CCN(Cc1ccccn1)C2 (stereo not given) | 4.66
13 | COc1ccc(C2CCCN2C(=O)c2cc3c([nH]c2=O)CCC3)cc1 (stereo not given) | 3.11
14 | COc1ccc(CN2CCCC3(CCN(c4ccsc4)C3=O)C2)cc1 (stereo not given) | 1.46
15 | Cc1nc(N2CCN(C(=O)C3CC3)CC2)c2c(n1)c(C)nn2C | -2.18
16 | O=C(CC1CN(Cc2ccccc2)CCO1)Nc1ccccc1F (stereo not given) | -4.94
17 | Cc1cc(NC(=O)CCc2ccsc2)n(C)n1 | 1.87
18 | CC(C)c1nnc2n1CCN(C(=O)c1cccc(C(F)(F)F)c1)C2 | 0.896
19 | Cc1ncsc1C(=O)N(Cc1cccnc1)C1CC1 | -0.522
20 | COC(=O)c1ccc(C(=O)NS(=O)(=O)c2cncc(Br)c2)cc1 | -0.323

Row | SMILES | Percent Effect [%]
21 | Cc1noc([C@H]2C[C@@H]3CCN(C(=O)C4CCOCC4)C[C@H]3O2)n1 | 1.08
22 | Cc1nc(CNCC2CCCN2c2cccnn2)no1 (stereo not given) | -2.08
23 | CCn1cnnc1CNC(=O)N(C)Cc1ccc(F)c(F)c1 | -2.12
24 | CCc1nccn1C1CCCN(C(=O)c2cn3cccnc3n2)C1 (stereo not given) | -1.08
25 | COc1c(CNC(c2nccn2C)C(C)C)c(C)nn1C (stereo not given) | 0.122
26 | CC(C)NC(=O)N1CCN(S(=O)(=O)C2CC2)CC2(CNC(=O)C2)C1 (stereo not given) | -2.4
27 | CNC(=O)C1Cn2ccnc2C2(CCN(CCF)CC2)O1 (stereo not given) | 2.17
28 | CCc1ccc(NC(=O)C2OC(c3cccs3)=NN2C(C)=O)cc1 (stereo not given) | -1.78
29 | CC(C(=O)NCCN1CCCCCC1)n1cncn1 (stereo not given) | -4.21
30 | CN(C)S(=O)(=O)N1CCN(C(=O)c2ccc3ccn(C)c3c2)CC1 | -0.254
31 | O=C(CC1CCCC1)NCCn1ccc(-c2ccncc2)n1 | 7.45
32 | CCc1noc(CN(C)Cc2ccc(N3CCCCC3)cc2)n1 | -2.17
33 | Cc1cc(C)n(CC2CCCCN2C(=O)c2cnn(C)c2)n1 (stereo not given) | -5.01
34 | Cc1nccc(CN2CCC(c3nnsc3S(C)(=O)=O)CC2)n1 | -0.313
35 | CCCc1cc(C(=O)N(C)Cc2cnc3ccccc3n2)n(C)n1 | 8.2
36 | Cc1nc(CN2CCCC(N(C)Cc3nnsc3Cl)C2)no1 (stereo not given) | -2.25
37 | Cc1cc(NC(=O)CN2CCn3c(nnc3C(C)C)C2)no1 | -3.23
38 | CCN(CC1CCOC1)C(=O)Nc1ccc(N2CCCC2)nc1 (stereo not given) | 0.3
39 | CCc1c(C)nc2n(c1=O)CC(C(=O)Nc1nc3c(s1)CCCC3)CS2 (stereo not given) | 2.32
40 | CC(NC(=O)N(C)CCCOc1ccc(F)cc1)c1nncn1C (stereo not given) | -2.37

target: Shiga toxin 2 (Escherichia coli O157:H7) (UniProt P09385+P09386); experiment: E. coli 0.157:H7 Shiga Toxin SOP - stx2 screening assay; format: functional; parameters: scale not given: direction of the effect not stated beside the values; settings: 30 µM

Row | SMILES | Percent Effect [%]
41 | COCc1cccc(NC(C)C(=O)N(C)Cc2cccc(F)c2)c1 (stereo not given) | -8.46
42 | O=C(c1cccc(Cl)c1)N1CCCn2c(CN3CCCCC3)nnc2C1 | -13.3
43 | COc1ccc(C(C(=O)O)N2CCCN(C3CCCCC3)CC2)cn1 (stereo not given) | 0.0125
44 | Cc1ccc(CC(=O)NCCCNS(C)(=O)=O)cc1 | -16.3
45 | CN(C)C(=O)N1CCN(Cc2ccccc2)[C@@H]2CS(=O)(=O)C[C@@H]21 | -3.78
46 | CC(C)NC(=O)C1CN(C(=O)Nc2ccccc2)CC12CCOCC2 (stereo not given) | -4.72
47 | CC(C)CN1CCN(C(=O)Nc2cc(C(F)(F)F)c[nH]c2=O)CC1 | 5.35
48 | CCCn1nc2c(cc1=O)CN(Cc1nc(CCOC)no1)CC2 | -17.7
49 | CCn1nc(C)c2nc(C(C)C)nc(NCCOC)c21 | -4.71
50 | Cc1cc(S(=O)(=O)N2CCC(S(C)(=O)=O)CC2)ccc1F | -4.34
51 | COCCOCC(=O)Nc1ccc(C)cc1F | 2.25
52 | FC1(F)CCN(Cc2ccncc2)CC12CCN(Cc1ccccn1)C2 (stereo not given) | -2.47
53 | COc1ccc(C2CCCN2C(=O)c2cc3c([nH]c2=O)CCC3)cc1 (stereo not given) | -10
54 | COc1ccc(CN2CCCC3(CCN(c4ccsc4)C3=O)C2)cc1 (stereo not given) | -4.23
55 | Cc1nc(N2CCN(C(=O)C3CC3)CC2)c2c(n1)c(C)nn2C | -35.4
56 | O=C(CC1CN(Cc2ccccc2)CCO1)Nc1ccccc1F (stereo not given) | -0.0564
57 | Cc1cc(NC(=O)CCc2ccsc2)n(C)n1 | -17.7
58 | CC(C)c1nnc2n1CCN(C(=O)c1cccc(C(F)(F)F)c1)C2 | -0.987
59 | Cc1ncsc1C(=O)N(Cc1cccnc1)C1CC1 | 5.93
60 | COC(=O)c1ccc(C(=O)NS(=O)(=O)c2cncc(Br)c2)cc1 | 8.86

Row | SMILES | Percent Effect [%]
61 | Cc1noc([C@H]2C[C@@H]3CCN(C(=O)C4CCOCC4)C[C@H]3O2)n1 | -0.561
62 | Cc1nc(CNCC2CCCN2c2cccnn2)no1 (stereo not given) | -15.8
63 | CCn1cnnc1CNC(=O)N(C)Cc1ccc(F)c(F)c1 | 18.2
64 | CCc1nccn1C1CCCN(C(=O)c2cn3cccnc3n2)C1 (stereo not given) | 5.72
65 | COc1c(CNC(c2nccn2C)C(C)C)c(C)nn1C (stereo not given) | 16.3
66 | CC(C)NC(=O)N1CCN(S(=O)(=O)C2CC2)CC2(CNC(=O)C2)C1 (stereo not given) | -12.6
67 | CNC(=O)C1Cn2ccnc2C2(CCN(CCF)CC2)O1 (stereo not given) | -8.7
68 | CCc1ccc(NC(=O)C2OC(c3cccs3)=NN2C(C)=O)cc1 (stereo not given) | -90
69 | CC(C(=O)NCCN1CCCCCC1)n1cncn1 (stereo not given) | -27.3
70 | CN(C)S(=O)(=O)N1CCN(C(=O)c2ccc3ccn(C)c3c2)CC1 | 4.4
71 | O=C(CC1CCCC1)NCCn1ccc(-c2ccncc2)n1 | 3.58
72 | CCc1noc(CN(C)Cc2ccc(N3CCCCC3)cc2)n1 | -19.3
73 | Cc1cc(C)n(CC2CCCCN2C(=O)c2cnn(C)c2)n1 (stereo not given) | -14
74 | Cc1nccc(CN2CCC(c3nnsc3S(C)(=O)=O)CC2)n1 | 5.72
75 | CCCc1cc(C(=O)N(C)Cc2cnc3ccccc3n2)n(C)n1 | -6.99
76 | Cc1nc(CN2CCCC(N(C)Cc3nnsc3Cl)C2)no1 (stereo not given) | 18.2
77 | Cc1cc(NC(=O)CN2CCn3c(nnc3C(C)C)C2)no1 | -39.9
78 | CCN(CC1CCOC1)C(=O)Nc1ccc(N2CCCC2)nc1 (stereo not given) | 1.73
79 | CCc1c(C)nc2n(c1=O)CC(C(=O)Nc1nc3c(s1)CCCC3)CS2 (stereo not given) | -5.2
80 | CC(NC(=O)N(C)CCCOc1ccc(F)cc1)c1nncn1C (stereo not given) | -11.9
